Consider 8 molecules from PubChem BioAssay (NCI).

SMILES strings stand for the structures. About 83,000 compounds went through this panel and 20% of them were active in at least one assay; those are over-represented in the sample as a whole.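 Cell lines were cultured in 96-well plates, exposed to a single compound concentration, and assessed for percent growth 48 hours later.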 A number with no mark means an inactive call. Active and inactive are the calls of the source. The calls were made as follows: active = growth percent below 10; inactive = the rest.

Common to all, as to assay: NCI-60 one-dose screen, 48 h (100 = growth as untreated, 0 = no growth, -100 = all killed)
The subject of one assay is HCT-15 colon. The conditions noted are these: 10 µM unless noted.
The next assay deals with HT29 colon. The conditions noted are these: 10 µM unless noted.
Another assay has as its system SNB-75 CNS. The settings on record: 10 µM unless noted.
The subject of a further assay is SNB-19 CNS. The settings on record: 10 µM unless noted.
A further assay relates to U251 CNS. The settings on record: 10 µM unless noted.
For another assay, the system named is PC-3 prostate. The settings on record: 10 µM unless noted.
The subject of the next assay is SK-MEL-5 melanoma. The conditions noted are these: 10 µM unless noted.
The next assay relates to UACC-62 melanoma. The settings on record: 10 µM unless noted.
Another assay concerns LOX IMVI melanoma. The conditions noted are these: 10 µM.
The subject of the next assay is SK-MEL-28 melanoma. The settings on record: 10 µM unless noted.
In another assay the test system is SK-MEL-2 melanoma. The conditions noted are these: 10 µM unless noted.
A further assay deals with EKVX NSCLC. The conditions noted are these: 10 µM unless noted.
In the next assay the test system is SN12C renal. The settings on record: 10 µM unless noted.
A further assay deals with UO-31 renal. The settings on record: 10 µM unless noted.
The next assay deals with TK-10 renal. The settings on record: 10 µM unless noted.
In a further assay the test system is ACHN renal. The conditions noted are these: 10 µM unless noted.
For another assay, the system named is CAKI-1 renal. The conditions noted are these: 10 µM unless noted.
In the next assay the test system is A498 renal. The conditions noted are these: 10 µM unless noted.
The next assay deals with CCRF-CEM leukemia. The conditions noted are these: 10 µM unless noted.
In another assay the test system is MOLT-4 leukemia. The settings on record: 10 µM unless noted.

Regarding `CCOC(=O)C(N=Nc1ccc(S(=O)(=O)N=C(N)N)cc1)C(C)=O` (stereo not given), the growth in the assay with HCT-15 colon is 108%; in the assay with HT29 colon, 107%; in the assay on SNB-75 CNS, 74.3%; in the assay with SNB-19 CNS, 101%; in the assay on U251 CNS, 98.6%; in the assay on PC-3 prostate, 98.5%. Further, the growth in the assay on SK-MEL-5 melanoma is 102%; in the assay with UACC-62 melanoma, 99.2%; in the assay on LOX IMVI melanoma, 109%; in the assay with SK-MEL-28 melanoma it was 109%; with SK-MEL-2 melanoma, 119%; in the assay on EKVX NSCLC, 111%. Besides, the growth was 101% in the assay on SN12C renal; 97.6% in the assay with UO-31 renal; 88.6% in the assay on TK-10 renal; 98.2% in the assay on ACHN renal; 96.3% with CAKI-1 renal; 102% with A498 renal. In addition, the growth was 101% in the assay on CCRF-CEM leukemia and 110% in the assay on MOLT-4 leukemia.

On to `Cc1ccc(S(=O)(=O)c2nc(S(=O)(=O)c3ccc(C)cc3)c(N3CCN(C)CC3)s2)cc1`, for which the growth in the assay with HCT-15 colon is 24.6%; in the assay on HT29 colon, 56%; with SNB-75 CNS it was 91.3%; in the assay on SNB-19 CNS, 85.7%; in the assay with U251 CNS it was 52.9%; in the assay with PC-3 prostate it was 78.8%. The growth with SK-MEL-5 melanoma is 63.2%; in the assay with UACC-62 melanoma, 48%; in the assay with LOX IMVI melanoma it was 30.4%; with SK-MEL-28 melanoma, 68.8%; with SK-MEL-2 melanoma, 49.4%; in the assay on EKVX NSCLC it was 63.4%. For the same molecule, the growth is 46.3% in the assay on SN12C renal; 69.5% in the assay with UO-31 renal; 125% with TK-10 renal; 71.6% with ACHN renal; 60.9% in the assay on CAKI-1 renal; 83.5% with A498 renal. For the same molecule, the growth in the assay on CCRF-CEM leukemia was 19.7%; in the assay with MOLT-4 leukemia, 30%.

As to `COc1cc2c(c(OC)c1OC)C(=O)CC(c1cccc(NC(=O)c3cc(NC(=O)[C@H](C)N)ccc3Cl)c1)O2` (stereo not given in full), the growth was 24.5% in the assay with HCT-15 colon; 59.5% in the assay on HT29 colon; 76.1% in the assay on SNB-75 CNS; 67.1% in the assay with SNB-19 CNS; 20.9% in the assay with U251 CNS; 22% with PC-3 prostate. For the same molecule, the growth in the assay with SK-MEL-5 melanoma is 24.9%; in the assay on UACC-62 melanoma, 34%; in the assay with LOX IMVI melanoma, 15.7%; in the assay with SK-MEL-28 melanoma, 63%; in the assay on SK-MEL-2 melanoma, 33.5%; in the assay with EKVX NSCLC, 48.4%. Moreover, the growth in the assay with SN12C renal is 51.8%; in the assay with UO-31 renal it was 46.4%; with TK-10 renal it was 101%; with ACHN renal, 50.4%; in the assay with CAKI-1 renal it was 51.5%; in the assay on A498 renal it was 80.7%. Also, the growth is 12.4% in the assay with CCRF-CEM leukemia and 8.42% (active) in the assay with MOLT-4 leukemia.

As to `Cc1ccc(C2=NN(c3nc(-c4cc5ccccc5oc4=O)cs3)C(c3ccc(C)cc3)C2)cc1` (stereo not given), the growth with HCT-15 colon was 91.7%; with HT29 colon it was 124%; in the assay on SNB-75 CNS, 96.2%; with SNB-19 CNS it was 94.7%; in the assay with U251 CNS, 99.9%; with PC-3 prostate, 99.9%. Also, the growth is 101% in the assay with SK-MEL-5 melanoma; 91.2% in the assay on UACC-62 melanoma; 91.2% in the assay on LOX IMVI melanoma; 123% with SK-MEL-28 melanoma; 104% with SK-MEL-2 melanoma; 93.6% in the assay with EKVX NSCLC. The growth with SN12C renal is 104%; in the assay with UO-31 renal, 68%; with TK-10 renal, 163%; in the assay with ACHN renal, 102%; in the assay with CAKI-1 renal, 88.2%; with A498 renal, 127%. In addition, the values for the growth with CCRF-CEM leukemia and in the assay on MOLT-4 leukemia were 101% and 98.5%, respectively.

Regarding `C#CCOc1cc(N(CC)CC)ccc1C(C(=O)NC(C)(C)C)N(C(=O)C1CCc2cc(F)ccc2O1)c1ccccc1Br` (stereo not given), the growth in the assay with HCT-15 colon was 50.2%; in the assay on HT29 colon, 51.1%; in the assay on SNB-75 CNS, 97.5%; with SNB-19 CNS it was 56.5%; with U251 CNS, 48.6%; in the assay on PC-3 prostate it was 27.3%. Also, the growth was 56.8% in the assay with SK-MEL-5 melanoma; 40.8% in the assay on UACC-62 melanoma; 31.7% with LOX IMVI melanoma; 64.8% in the assay with SK-MEL-28 melanoma; 3.66% (active) with SK-MEL-2 melanoma; 60.4% in the assay on EKVX NSCLC. Moreover, the growth in the assay with SN12C renal is 56.3%; in the assay on UO-31 renal, 43.4%; in the assay with TK-10 renal, 86.3%; in the assay on ACHN renal, 42.1%; with CAKI-1 renal, 44.7%; in the assay on A498 renal, 80.9%. The growth in the assay on CCRF-CEM leukemia is 57.5%; in the assay on MOLT-4 leukemia it was 14.4%.

For the molecule `O=C(Cn1nc(-c2ccccc2)ccc1=O)N/N=C/c1ccc(N2CCOCC2)cc1`, the growth with HCT-15 colon was 97.2%; with HT29 colon it was 113%; in the assay with SNB-75 CNS, 96.4%; in the assay with SNB-19 CNS it was 89.9%; in the assay on U251 CNS, 93.2%; in the assay with PC-3 prostate, 102%. The growth in the assay on SK-MEL-5 melanoma is 92.4%; in the assay on UACC-62 melanoma, 83.7%; in the assay with LOX IMVI melanoma, 102%; in the assay with SK-MEL-28 melanoma, 104%; in the assay on SK-MEL-2 melanoma, 98.1%; in the assay with EKVX NSCLC it was 95.3%. The growth is 94.9% in the assay on SN12C renal; 75.8% in the assay on UO-31 renal; 103% with TK-10 renal; 95.7% in the assay on ACHN renal; 90.8% in the assay on CAKI-1 renal; 84% in the assay on A498 renal. For the same molecule, the growth in the assay with CCRF-CEM leukemia is 92.5%; with MOLT-4 leukemia, 98.1%.

On to `C#CCOc1cc(N(CC)CC)ccc1C(C(=O)NC(C)(C)C)N(C(=O)C1CCc2cc(F)ccc2O1)c1ccc(F)cc1` (stereo not given), for which the growth was 44.6% in the assay with HCT-15 colon; 61% with HT29 colon; 60.5% in the assay on SNB-75 CNS; 41.6% in the assay on SNB-19 CNS; 37.9% in the assay with U251 CNS; 17.6% in the assay on PC-3 prostate. Moreover, the growth was 33.9% in the assay with SK-MEL-5 melanoma; 35.5% with UACC-62 melanoma; 42.3% in the assay on LOX IMVI melanoma; 66.7% with SK-MEL-28 melanoma; -24.7% (active) with SK-MEL-2 melanoma; 37.8% with EKVX NSCLC. Besides, the growth is 48.9% in the assay on SN12C renal; 30.4% with UO-31 renal; 68.7% with TK-10 renal; 33.5% in the assay with ACHN renal; 30.7% in the assay on CAKI-1 renal; 78.5% with A498 renal. Besides, the growth was 40.4% with CCRF-CEM leukemia and 9.55% (active) in the assay on MOLT-4 leukemia.

As for `O=C(c1ccccc1)C(c1c[nH]c2ccccc12)c1c[nH]c2ccccc12`, the growth in the assay on HCT-15 colon is 13%; in the assay on HT29 colon, 22.9%; with SNB-75 CNS it was 72.4%; with SNB-19 CNS it was 91.7%; in the assay on U251 CNS it was 59.9%; in the assay on PC-3 prostate, 38.6%. Further, the growth in the assay on SK-MEL-5 melanoma was 92.5%; with UACC-62 melanoma, 60.4%; with LOX IMVI melanoma it was -48.4% (active); in the assay on SK-MEL-28 melanoma, 76.9%; with SK-MEL-2 melanoma, 71.9%; in the assay on EKVX NSCLC it was 76.5%. The growth in the assay on SN12C renal was 49%; with UO-31 renal, 45%; with TK-10 renal it was 142%; with ACHN renal, 53.5%; in the assay with CAKI-1 renal it was 31.6%; with A498 renal, 98.1%. Besides, the growth was 3.87% (active) with CCRF-CEM leukemia and 16.5% with MOLT-4 leukemia.
